This is an account of results in the supplement of paper PMC13380429.

Molecules are shown by their SMILES. A number with no mark means an inactive call.

In the assay the test system is Vero E6 infected with SARS-CoV-2. In words: inhibition of SARS-CoV-2 cytopathic effect; higher = more antiviral protection, active = above 15. The settings on record: 48 h.

Regarding `CO[C@H]1CC[C@H](N2C(=O)CNc3ncc(-c4ccc(C(C)(C)O)nc4)nc32)CC1`, the “inhibition of SARS-CoV-2 cytopathic effect” value (from here on “inhibition”) was 0.96% (1 nM); -0.05% (8.33 nM); 0.58% (100 nM); -3.48% (833.33 nM); -14.6% (10000 nM).
Regarding `Cc1ccc(-n2nc(C(C)(C)C)cc2NC(=O)Nc2ccc(OCCN3CCOCC3)c3ccccc23)cc1` [doramapimod], the “inhibition” value was -2.22% (1 nM); 1.14% (8.33 nM); -0.73% (100 nM); 4.29% (833.33 nM); 8.03% (10000 nM).
In the case of `COC[C@H]1OC(=O)c2coc3c2[C@@]1(C)C1=C(C3=O)[C@@H]2CCC(=O)[C@@]2(C)C[C@H]1OC(C)=O` [wortmannin], the “inhibition” value (1 nM) was -3.55%; the “inhibition” value (8.33 nM) was -1.71%; the “inhibition” value (100 nM) was -2.28%; the “inhibition” value (833.33 nM) was -4.43%; the “inhibition” value (10000 nM) was -2.83%.
In the case of `O=C(CCCN1CCC2(CC1)C(=O)NCN2c1ccccc1)c1ccc(F)cc1` [spiperone], the “inhibition” value was 1.92% (1 nM); 1.62% (8.33 nM); 0.95% (100 nM); 9.61% (833.33 nM); 81.1% (active) (10000 nM).
Regarding `O=C(O)c1cc(C(=O)O)c(C(=O)N(Cc2cccc(Oc3ccccc3)c2)[C@H]2CCCc3ccccc32)cc1C(=O)O`, the “inhibition” value runs as follows: (1 nM) 0.03%; (8.33 nM) -0.1%; (100 nM) -1.42%; (833.33 nM) -0.62%; (10000 nM) 0.42%.
For the compound `CCOC(=O)Nc1cc(-c2ccc(C)c(NS(C)(=O)=O)c2)nn2c(C)nnc12` [bromosporine], the “inhibition” value is -4.03% (1 nM); -0.62% (8.33 nM); -0.65% (100 nM); -0.48% (833.33 nM); -19.3% (10000 nM).
For the compound `COc1ccc(-c2coc3cc(O)cc(O)c3c2=O)cc1` [4-methylgenistein], the “inhibition” value (1 nM) is -1.18%; the “inhibition” value (8.33 nM) is -0.05%; the “inhibition” value (100 nM) is 0.18%; the “inhibition” value (833.33 nM) was -1.7%; the “inhibition” value (10000 nM) is 2.29%.
Turning to `CCCCCCCCCCCCCCCCCCO` [octadecan-1-ol], the “inhibition” value was -0.16% (1 nM); -0.19% (8.33 nM); -2.3% (100 nM); -2.63% (833.33 nM); 2.04% (10000 nM).
